Results taken from PubChem BioAssay (Tox21).
Where “and” joins values, the source holds several entries; their conditions need not be identical. Equal values may be shown once. Calls of active or inactive are those of the source. A call without a number means that no potency is given here. Calls follow the shape of the full dose curve.

Molecular target: Estrogen receptor (Homo sapiens) (UniProt P03372)
Assay: qHTS assay to identify small molecule agonists of the estrogen receptor alpha (ER-alpha) signaling pathway in the presence of an antagonist (AID 1259383); also: nearly all actives have a fitted effect of over 15% in size; as to activation: top concentration of the series differs between compounds
Details: VM7Luc4E2 cells, ERE-luciferase, +ICI-182,780, 22 h; series mostly up to 92.4 µM; activation: at the top concentration
Excerpt: National Center for Advancing Translational Sciences [NCATS] NIH Chemical Genomics Center [NCGC] U.S. Environmental Protection Agency [EPA] National Institutes of Environmental Health Sciences [NIEHS] National Toxicology Program [NTP] Assay overview: Estrogen receptor (ER), a member of nuclear hormone receptor plays an important role in development, metabolic homeostasis and reproduction. Two subtypes of ER, ER-alpha and ER-beta, have similar expression patterns with some uniqueness in both types. Endocrine disrupting chemicals (EDCs) and their interactions with steroid hormone receptors like ER causes disruption of normal endocrine function. Therefore, it is important to understand the effect of environmental chemicals in ER signaling pathway. For identifying ER agonists, VM7Luc4E2 cell line has been used in the current assay. VM7Luc4E2 cell line (provided by Denison MS, University of California) endogenously expresses full-length ER-alpha and is stably transfected with a plasmid containing four estrogen responsive elements (ERE) upstream of a luciferase reporter gene. This current screening for measuring luciferase reporter gene activity using VM7Luc4E2 cells against Tox21 10K library collection is a confirmation study on agonist mode screening in presence of ER-antagonist (ICI-182,780) at 10.0nM final concentration.
Assay Protocol Summary: VM7Luc4E2 cells were cultured in phenol red free assay medium containing 10% charcoal stripped FBS for 5 days prior to the assay. The cells were dispensed at 4,000 cells in 4uL of assay medium per well into white wall/solid-bottom 1536-well plates (Corning Life Sciences, Corning, NY) using a Multidrop Combi (Thermo Fisher Scientific Inc., Waltham, MA) dispenser. After the assay plates were incubated at 37C and 5% CO2 for 24hr, 1uL of 10.0nM (final concentration) ICI-182,780 or assay buffer was added using two separate tips of Flying Reagent Dispenser (FRD, Aurora Discovery, San Diego, CA). Then 23nL of compounds dissolved in DMSO at 15 concentrations and positive controls or DMSO only was transferred to the assay plates by a Pintool station (Wako, San Diego, CA). The assay plates were incubated at 37C and 5% CO2 for 22hr. For luciferase read, 4uL/well ONE-Glo reagent (Promega Corporation, Madison, WI) was added to each well using FRD and after 30min incubation at room temperature, luminescence signal was measured on ViewLux plate reader (PerkinElmer, Shelton, CT).
Potency is read from the fitted curve at half-maximal effect.

Chain of Estrogen receptor (Homo sapiens) (P03372 whole entry, looked up): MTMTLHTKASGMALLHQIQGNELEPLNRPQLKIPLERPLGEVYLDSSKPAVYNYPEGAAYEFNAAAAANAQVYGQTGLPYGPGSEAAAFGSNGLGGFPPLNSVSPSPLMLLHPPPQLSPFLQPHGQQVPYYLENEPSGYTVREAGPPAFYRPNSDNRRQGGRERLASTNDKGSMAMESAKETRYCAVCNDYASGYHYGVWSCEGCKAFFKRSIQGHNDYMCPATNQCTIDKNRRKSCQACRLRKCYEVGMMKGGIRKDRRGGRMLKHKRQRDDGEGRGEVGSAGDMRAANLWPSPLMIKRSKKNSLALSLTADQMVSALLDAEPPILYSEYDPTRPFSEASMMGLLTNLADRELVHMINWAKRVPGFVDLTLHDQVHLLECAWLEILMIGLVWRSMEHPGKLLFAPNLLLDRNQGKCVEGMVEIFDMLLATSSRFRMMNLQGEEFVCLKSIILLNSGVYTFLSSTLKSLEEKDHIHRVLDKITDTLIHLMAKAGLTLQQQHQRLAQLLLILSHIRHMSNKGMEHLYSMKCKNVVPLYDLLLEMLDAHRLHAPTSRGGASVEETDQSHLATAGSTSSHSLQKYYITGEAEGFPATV

Row | Structure (SMILES) | Potency | activation
1 | CCCCCCCC/C=C\CCCCCCCC(=O)O | inactive | –
2 | Cc1ccc(N)c([N+](=O)[O-])c1 | inactive | –
3 | Nc1cc([N+](=O)[O-])ccc1C(=O)O | inactive | –
4 | ClC/C=C/CCl | inactive | –
5 | CCO[Si](CCCNC(N)=O)(OCC)OCC | inactive | –
6 | CC(=O)Nc1ccc2c(c1)Cc1cc(NC(C)=O)ccc1-2 | inactive | –
7 | C=C1C[C@H]2[C@@H]3C=C(C)C4=CC(=O)CC[C@]4(C)[C@H]3CC[C@]2(C)[C@@]1(OC(C)=O)C(C)=O | inactive | –
8 | OC[C@@H](O)[C@@H](O[C@@H]1O[C@H](CO)[C@H](O)[C@H](O)[C@H]1O)[C@H](O)[C@@H](O)CO | inactive | –
9 | Cc1ccc(C(C)(C)C)cc1 | inactive | –
10 | C=C[C@@]1(C)CC(=O)[C@]2(O)[C@@]3(C)[C@@H](O)CCC(C)(C)[C@@H]3[C@H](O)[C@H](OC(C)=O)[C@@]2(C)O1 | inactive | –
11 | C1COCCN1 | inactive | –
12 | COc1cc([C@H]2Oc3cc([C@H]4Oc5cc(O)cc(O)c5C(=O)[C@@H]4O)ccc3O[C@@H]2CO)ccc1O | inactive | –
13 | CCCCCCCCCCCCCO | inactive | –
14 | Oc1c(Cl)ccc(Cl)c1Cl | inactive | –
15 | NCCN | inactive | –
16 | O=[Se](O)O | inactive | –
17 | O=C(O)c1cc(=O)[nH]c(=O)[nH]1 | inactive | –
18 | CC(=O)Oc1c(C)c(C)c2c(c1C)CC[C@@](C)(CCC[C@H](C)CCC[C@H](C)CCCC(C)C)O2 | inactive | –
19 | COc1ccc(-c2coc3cc(O)cc(O)c3c2=O)cc1 | 21.9 µM (active) and 9.69 µM (active) | –
20 | CCCCCCCCCCCCO | inactive | –

Row | Structure (SMILES) | Potency | activation
21 | Cc1ccc(S(=O)(=O)O)cc1C | inactive | –
22 | OC[C@H]1O[C@@H]2O[C@H]3[C@H](O)[C@@H](O)[C@@H](O[C@H]4[C@H](O)[C@@H](O)[C@@H](O[C@H]5[C@H](O)[C@@H](O)[C@@H](O[C@H]6[C@H](O)[C@@H](O)[C@@H](O[C@H]7[C@H](O)[C@@H](O)[C@@H](O[C@H]1[C@H](O)[C@H]2O)O[C@@H]7CO)O[C@@H]6CO)O[C@@H]5CO)O[C@@H]4CO)O[C@@H]3CO | inactive | –
23 | C/C=C/C(=O)N(CC)c1ccccc1C | inactive | –
24 | CC(=O)O[C@]1(C(C)=O)CC[C@H]2[C@@H]3C=C(Cl)C4=CC(=O)CC[C@]4(C)[C@H]3CC[C@@]21C | inactive | –
25 | Nc1ccc2c(c1)C(=O)c1ccccc1C2=O | – | 5.7% (inactive)
26 | COc1ccc2nc(N)sc2c1 | inactive | –
27 | Brc1nc2ccccc2s1 | inactive | –
28 | COC(=O)c1ccc(C)cc1 | inactive | –
29 | c1ccc2c(c1)[nH]c1ccccc12 | inactive | –
30 | Cc1ccc(/C(=C\CN2CCCC2)c2ccccn2)cc1 | inactive | –
31 | O=C(O)COCCN1CCN(C(c2ccccc2)c2ccc(Cl)cc2)CC1 (stereo not given) | inactive | –
32 | C[C@]12C=CC(=O)C=C1CC[C@H]1[C@@H]3C[C@@H](O)[C@](O)(C(=O)CO)[C@@]3(C)C[C@H](O)[C@@]12F | inactive | –
33 | Cc1ccc(S(=O)(=O)NCl)cc1 | inactive | –
34 | CC1(C)O[C@@H]2C[C@H]3[C@@H]4C[C@H](F)C5=CC(=O)C=C[C@]5(C)[C@@]4(F)[C@@H](O)C[C@]3(C)[C@]2(C(=O)CO)O1 | inactive | –
35 | CC/C=C\C/C=C\C/C=C\CCCCCCCC(=O)O | inactive | –
36 | c1ccc2ncccc2c1 | inactive | –
37 | FC(F)(F)C(Cl)Br (stereo not given) | inactive | –
38 | CC(C)[N+](C)(CCOC(=O)C1c2ccccc2Oc2ccccc21)C(C)C | inactive | –
39 | Nc1ccc(O)c(N)c1 | inactive | –
40 | CC(=O)OC(C)C | inactive | –
